Measurements: PubChem BioAssay (NCI)
Where “and” joins values, the source holds several entries; their conditions need not be identical. Identical values can stand only once. Compounds without any hit were thinned out: in the full panel of roughly 83,000, 20% have a hit.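 96-well plates, one dose, 48 hours. Percent growth reported; active if below 10.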 Calls of active or inactive are those of the source.

How the values were obtained:
Experiment in all cases: NCI-60 one-dose screen, 48 h (100 = growth as untreated, 0 = no growth, -100 = all killed)
Conditions in all cases: 10 µM unless noted
[1] = tested on: NCI-H23 lung
[2] = tested on: NCI-H226 lung
[3] = tested on: NCI-H322M lung
[4] = tested on: HOP-62 NSCLC
[5] = tested on: NCI-H460 lung
[6] = tested on: HOP-92 NSCLC
[7] = tested on: NCI-H522 lung
[8] = tested on: 786-0 renal
[9] = tested on: COLO 205 colon
[10] = tested on: DU-145 prostate
[11] = tested on: K-562 leukemia
[12] = tested on: MALME-3M melanoma
[13] = tested on: MDA-MB-231 breast
[14] = tested on: RXF 393 renal
[15] = tested on: SF-268 CNS
[16] = tested on: SF-295 CNS
[17] = tested on: SF-539 CNS
[18] = tested on: UACC-257 melanoma
[19] = tested on: M14 melanoma
[20] = tested on: A549/ATCC NSCLC

SMILES | growth [1] | growth [2] | growth [3] | growth [4] | growth [5] | growth [6] | growth [7] | growth [8] | growth [9] | growth [10] | growth [11] | growth [12] | growth [13] | growth [14] | growth [15] | growth [16] | growth [17] | growth [18] | growth [19] | growth [20]
CC12CCC3C(CCC4CC(O)CCC43C)C1CCC2=O (stereo unspecified) | 98.4% (inactive) | 98.1% (inactive) | 102% (inactive) | 95.8% (inactive) | 100% (inactive) | 74.5% (inactive) | 61.9% (inactive) | 78.1% (inactive) | 130% (inactive) | 103% (inactive) | 103% (inactive) | 102% (inactive) | 111% (inactive) | 133% (inactive) | 116% (inactive) | 94.8% (inactive) | 99.1% (inactive) | -10.3% (active) | 98.8% (inactive) | –
CCCCOCCOP(=O)(OCCOCCCC)OCCOCCCC | 101% (inactive) | 90.6% (inactive) | 120% (inactive) | 91.6% (inactive) | 99.3% (inactive) | 111% (inactive) | 100% (inactive) | 110% (inactive) | 105% (inactive) | 115% (inactive) | 88.3% (inactive) | 111% (inactive) | 99% (inactive) | 100% (inactive) | 98.5% (inactive) | 103% (inactive) | 99.6% (inactive) | – | 106% (inactive) | –
CC[C@H](C)[C@H](NC(=O)c1cnccn1)C(=O)N(C)[C@H](C[C@@H](OC(C)=O)c1nc(C(=O)N[C@@H](Cc2ccccc2)C[C@H](C)C(=O)OC)cs1)C(C)C | 26.2% (inactive) | 33.6% (inactive) | 46.3% (inactive) | 17.6% (inactive) | 8.2% (active) | 16.9% (inactive) | -24.6% (active) | 24.2% (inactive) | -20.3% (active) | 6.92% (active) | 5.13% (active) | 69.6% (inactive) | -4.71% (active) | 17.4% (inactive) | 19.4% (inactive) | -5.89% (active) | -21.9% (active) | 44.3% (inactive) | -5.51% (active) | –
COC(=O)[C@@H](C)C[C@H](Cc1ccccc1)NC(=O)c1cccc([C@@H](C[C@H](C(C)C)N(C)C(=O)[C@@H](NC(=O)[C@H]2CCCCN2C)C2CC2)OC(C)=O)n1 | 21% (inactive) | 22.8% (inactive) | 39.4% (inactive) | 3.33% (active) | 7.3% (active) | – | -11.3% (active) | 20.8% (inactive) | -69% (active) | 3.09% (active) | 6.15% (active) | 67.1% (inactive) | -20.4% (active) | 23.4% (inactive) | 18.6% (inactive) | 3.47% (active) | -15% (active) | 36.4% (inactive) | 1.47% (active) | 7.97% (active)
O=C(O)C(F)F | 107% (inactive) | 89.9% (inactive) | 114% (inactive) | 86.9% (inactive) | 89.2% (inactive) | 107% (inactive) | 101% (inactive) | 106% (inactive) | – | 107% (inactive) | 92.4% (inactive) | 102% (inactive) | 98.9% (inactive) | 97.1% (inactive) | 98.9% (inactive) | 101% (inactive) | 97.1% (inactive) | – | 107% (inactive) | –
CC[C@H](C)[C@H](NC(=O)[C@H]1CCCCN1C)C(=O)N(C)[C@H](C[C@@H](OC(C)=O)c1nc(C(=O)N[C@@H](Cc2ccccc2)C[C@H](C)C(=O)O)cs1)C(C)C | 25.9% (inactive) | 11.6% (inactive) | 51.5% (inactive) | 12.2% (inactive) | 11% (inactive) | 14.8% (inactive) | -47.1% (active) | 15.6% (inactive) | -80.3% (active) | 4.56% (active) | 7.63% (active) | 55.2% (inactive) | 28.2% (inactive) | 35.3% (inactive) | 34.2% (inactive) | 8.04% (active) | -10.5% (active) | 49.3% (inactive) | 8.87% (active) | –
CO[C@H]1[C@H](O[C@@H]2C[C@@H]3C/C=C/C(=O)O[C@@H](CO)C[C@H](O)[C@@H]4C[C@H](C)[C@H](C/C=C\C=C\[C@H](C)C[C@H](C2)O3)O4)O[C@@H](C)[C@H](O)[C@H]1O | 22.5% (inactive) | 37.9% (inactive) | 89.5% (inactive) | 65.8% (inactive) | 54.5% (inactive) | 95.2% (inactive) | 27.2% (inactive) | 78.7% (inactive) | 37.6% (inactive) | 52.5% (inactive) | 25.4% (inactive) | 85.5% (inactive) | 92.9% (inactive) | 88% (inactive) | 86.4% (inactive) | 14.1% (inactive) | 70.8% (inactive) | 9.72% (active) | 74.7% (inactive) | –
O=C(NCCCN1CC1)Nc1cccc2ccccc12 | 104% (inactive) and 92.7% (inactive) | 102% (inactive) and 92.4% (inactive) | 116% (inactive) and 102% (inactive) | 48.9% (inactive) and 87.9% (inactive) | 109% (inactive) and 91% (inactive) | 90.5% (inactive) | 108% (inactive) and 79.1% (inactive) | 108% (inactive) and 103% (inactive) | 106% (inactive) and 103% (inactive) | 104% (inactive) and 102% (inactive) | 86.4% (inactive) | 75.8% (inactive) and 104% (inactive) | 94.3% (inactive) and 105% (inactive) | 108% (inactive) and 107% (inactive) | 83.5% (inactive) and 96.9% (inactive) | 114% (inactive) and 88.2% (inactive) | 93.7% (inactive) and 113% (inactive) | 96.9% (inactive) and 94.2% (inactive) | 99.6% (inactive) and 98.8% (inactive) | –
Nc1cccnc1 | 109% (inactive) | 107% (inactive) | 105% (inactive) | 104% (inactive) | 115% (inactive) | 101% (inactive) | 91.6% (inactive) | 109% (inactive) | 115% (inactive) | 125% (inactive) | 105% (inactive) | 120% (inactive) | 110% (inactive) | 126% (inactive) | 108% (inactive) | 122% (inactive) | 113% (inactive) | 82.9% (inactive) | 113% (inactive) | –
CCCCCCCCCCCCCCCC[N+](C)(C)Cc1ccccc1 | 9.06% (active) and -49.4% (active) | 21.5% (inactive) and -6.4% (active) | 63.3% (inactive) and 33.8% (inactive) | 17.9% (inactive) and -86.3% (active) | 15.7% (inactive) and -100% (active) | -39.2% (active) and -55.5% (active) | 4.46% (active) and -58.2% (active) | 11% (inactive) and -94.1% (active) | -30.4% (active) and -100% (active) | 26.7% (inactive) and -40.3% (active) | 15% (inactive) and -22.5% (active) | -25% (active) and -55.5% (active) | -41.4% (active) and -70.1% (active) | 0.124% (active) | 0.106% (active) and -74.5% (active) | 20.6% (inactive) and -28.5% (active) | -61.2% (active) and -99.3% (active) | – | -45.6% (active) and -88.7% (active) | –
COC12CC3C4=CCOC5CC(=O)N6c7ccccc7C1(CCN2C4)C6C53 (stereo unspecified) | 102% (inactive) | 103% (inactive) | 109% (inactive) | 99.1% (inactive) | 109% (inactive) | 102% (inactive) | 89.9% (inactive) | 99.1% (inactive) | 105% (inactive) | 117% (inactive) | – | 112% (inactive) | 106% (inactive) | 129% (inactive) | 111% (inactive) | 111% (inactive) | 100% (inactive) | 84% (inactive) | 99.2% (inactive) | –
c1ccc2c(c1)sc1ccccc12 | 99.8% (inactive) | 94.7% (inactive) | 95.7% (inactive) | 97.7% (inactive) | 109% (inactive) | 74.7% (inactive) | 98.9% (inactive) | 105% (inactive) | – | 110% (inactive) | 105% (inactive) | 84% (inactive) | 93.8% (inactive) | 107% (inactive) | 109% (inactive) | 101% (inactive) | 93.9% (inactive) | 109% (inactive) | 94% (inactive) | –
CCCCCCCCCCCCCCCC[n+]1ccccc1 | -38.3% (active) and -24.8% (active) | -77.3% (active) and -0.958% (active) | 11.4% (inactive) and 40.2% (inactive) | -84.4% (active) and -49.3% (active) | -88.3% (active) and -83.1% (active) | -48.4% (active) and -41.7% (active) | -57.3% (active) and -67.7% (active) | -73% (active) and -92.8% (active) | -77.6% (active) and -71.5% (active) | -74.4% (active) and -12.9% (active) | -44.3% (active) and 0.871% (active) | -56.5% (active) and -38% (active) | -40.7% (active) and -32.7% (active) | -86.7% (active) | -58.9% (active) and -32.7% (active) | -69.1% (active) and -56.5% (active) | -70.3% (active) and -27.4% (active) | -52.2% (active) and -26.1% (active) | -49% (active) and -77.5% (active) | –
NC(=O)c1c(Br)c(Br)c(Br)c(Br)c1C(=O)O (tested in a mixture with another compound) | 99.9% (inactive) and 100% (inactive) | 99.8% (inactive) and 98.4% (inactive) | 105% (inactive) and 114% (inactive) | 124% (inactive) and 103% (inactive) | 111% (inactive) | 85.8% (inactive) and 86% (inactive) | 93% (inactive) and 99.3% (inactive) | 109% (inactive) and 104% (inactive) | – | 112% (inactive) and 108% (inactive) | 80.6% (inactive) and 79.6% (inactive) | 102% (inactive) and 91.1% (inactive) | 87.5% (inactive) and 94.2% (inactive) | 106% (inactive) and 112% (inactive) | 97.7% (inactive) and 100% (inactive) | – | 97.2% (inactive) and 98.4% (inactive) | 98.7% (inactive) and 105% (inactive) | 97.1% (inactive) and 107% (inactive) | –
CN1[C@@H](CC(=O)c2ccccc2)CCC[C@H]1CC(=O)c1ccccc1 | 97.2% (inactive) | 96.7% (inactive) | 110% (inactive) | 110% (inactive) | 115% (inactive) | 111% (inactive) | 86.9% (inactive) | 108% (inactive) | 114% (inactive) | 108% (inactive) | 102% (inactive) | – | 111% (inactive) | 119% (inactive) | 102% (inactive) | 97.2% (inactive) | 111% (inactive) | 98.1% (inactive) | 104% (inactive) | –
